The source of these data is PubChem BioAssay AID1203 (The Scripps Research Institute Molecular Screening Center, 2008).

Out of some 200,000 compounds screened, about 80 (0.04%) were called active. Shown is part of a subset that was picked to be rich in actives. Values without a mark were called inactive.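 The calls were made as follows: active = activation above the mean across all tested compounds plus 3 SD, cutoff set per campaign (cut at about 5.5% in these data); inactive = the rest.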

This assay is described as follows: Hsp70 promoter-driven reporter induction – cell-based, HeLa, Hsp70 promoter luciferase, luminescence, 10 µM, primary screen (AID 1203).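 Also: 100% = MG132 at 30 µM as the positive control and 0% = DMSO.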 As to conditions: at 10 µM, active compounds read high, scaled: vehicle 0, proteasome-inhibitor control 100%.
For the compound `Cc1cccc(NC(=S)Nc2ccc3cn[nH]c3c2)c1`, the activation was -0.39%. With `CCOc1ccc(NC(=O)C2CC(=O)N=C(N)S2)cc1` (stereo not drawn), the activation is -0.33%. As to `Fc1cccc(Cc2noc(CN3CCN(c4cnccn4)CC3)n2)c1`, the activation was 0.1%. Then `COc1ccccc1C(c1nnnn1CC1CCCO1)N1CCN(c2ccccc2)CC1` (stereo not drawn), with -0.43%. Consider `NC(=O)C[C@@H]1NC(=O)CNC(=O)c2cc([N+](=O)[O-])cc(I)c2NCCC(C(N)=O)NC1=O` (stereo partly drawn), for which the activation was 0.03%. In the case of `Cn1nc(C(F)(F)F)c2cc(C(=O)N3CCOCC3)sc21`, the activation is 0.19%. As for `Cc1ccc(-c2ccc(/C=N/NC(=O)CN3CCOCC3)o2)cc1[N+](=O)[O-]`, the figure is -0.19%; as for `CCOC(=O)c1c(CN(C)C)n(-c2ccccc2)c2cc(Br)c(O)cc12`, -0.03%. Regarding `CC(NC(=O)CC1SC(N)=NC1=O)c1ccccc1` (stereo not drawn), the activation is -0.02%.

Take `CC(C)NC(=O)NC(=O)CSc1nnc(-c2ccccc2F)n1N`: the activation was 0.03%. Regarding `O=S(=O)(ON(c1ccccc1)S(=O)(=O)c1ccccc1)c1ccccc1`, the activation is -0.24%. With `O=C(CC1C(=O)NCCN1Cc1ccc(-c2ccccc2)cc1)NCc1ccncc1` (stereo not drawn), the activation is -0.07%. In the case of `CCN1CCN(C(=O)CN(C)S(=O)(=O)c2ccc3ccccc3c2)CC1`, the activation was -0.21%. In the case of `CC(=O)Nc1ccc(C(=O)OCC(=O)Nc2ccc([N+](=O)[O-])cc2C(F)(F)F)cc1`, the activation is -0.04%. On to `COc1ccc(N(CC(=O)Nc2ccc(C)cc2C)S(=O)(=O)c2ccccc2[N+](=O)[O-])c(OC)c1`, for which the activation is -0.09%.

On to `OCCC1CN(Cc2ccccc2-c2ccco2)CCN1Cc1ccsc1` (stereo not drawn), for which the activation was -0.08%. On to `COCCn1c(C)cc(C(=O)CSc2nc3ccccc3c(=O)n2C(C)COC)c1C` (stereo not drawn), for which the activation is 8.58% (active). Take `O=S(=O)(c1ccc2c(c1)OCCO2)N1CCc2ccccc21`: the activation was 0.08%. In the case of `COc1cccc(-c2nn(-c3ccccc3)cc2/C=C(\C#N)C(=O)NCCCn2ccnc2)c1`, the activation was -0.06%. On to `c1ccc(-n2nnnc2NC2CCCCCC2)cc1`, for which the activation was -0.52%. Then `Cc1cc(NC(C)C)n2c(nc3ccccc32)c1C#N`, with -0.27%; and `CC(C)Oc1ccccc1C(=O)NC(CO)C(=O)O` (stereo not drawn), with 0.09%; and `CSCCC(=O)N1CCCC(CNC(=O)c2ccccc2Cl)C1` (stereo not drawn), with -0.44%. For `CCOC(=O)NN1C(=O)c2ccccc2NC1c1cccc(O)c1` (stereo not drawn), the activation was -0.06%. Take `CN(C)c1ccc(C(CNC(=O)c2ccc(F)cc2)c2c[nH]c3ccccc23)cc1` (stereo not drawn): the activation is -0.32%.

On to `C/C(=N\NC(=O)CCn1nc(C)cc1C)C(C)(C)C`, for which the activation is -0.13%. `COCC(C)n1c(SCc2ccc(C(=O)OC)o2)nc2ccccc2c1=O` (stereo not drawn): the activation is -0.28%. As for `CCc1ccc(NC(=O)C(C)OC(=O)/C=C/c2cccc([N+](=O)[O-])c2)cc1` (stereo not drawn), the figure is -0.25%; as for `COc1ccc(NC(=O)CSc2nnc(-c3ccccc3F)n2C2CC2)cc1S(N)(=O)=O`, -0.2%; as for `NS(=O)(=O)c1ccc(N=Cc2ccc(Br)s2)cc1`, -0.31%.

In the case of `COc1ccccc1C(=O)CSc1cccc[n+]1[O-]`, the activation is 0.19%.

For the compound `CC1CC(C)(C)NC(=S)N1CCC(=O)N1CCN(Cc2ccccc2)CC1` (stereo not drawn), the activation was -0.64%. As for `CCCNCc1cc(OCC)c(OCC(=O)Nc2ccccc2)cc1Br`, the figure is -0.15%; as for `COc1ccc(C/C(C)=N/NC(=O)c2ccncc2)cc1`, -0.08%. For the compound `COC(=O)CN1C(=S)N(c2ccccc2)C(=O)C1CC(=O)Nc1ccc(Cl)cc1` (stereo not drawn), the activation is -0.13%. Regarding `O=C(Nc1nc(-c2cccnc2)cs1)c1ccccc1F`, the activation is 0.2%. Consider `CCNc1nc(NC(C)C)nc(N2CC(=O)N(CC(=O)OCC)C2=N)n1`, for which the activation is -0.19%. As for `O=S(=O)(N1CCCCC1)N1CCNCC1`, the figure is -0.19%.

Turning to `CCOc1ccc(N2CC(C(=O)NCCN3C(=O)S/C(=C\c4cccnc4)C3=O)CC2=O)cc1` (stereo not drawn), the activation was -0.14%. For `O=C(COC(=O)CCc1ccc(S(=O)(=O)N2CCOCC2)cc1)Nc1cccc(Cl)c1`, the activation was -0.33%.

With `CC[C@H]1OC(=O)[C@H](C)[C@@H](O[C@H]2C[C@@](C)(OC)[C@@H](O)[C@H](C)O2)[C@H](C)[C@@H](O[C@@H]2O[C@H](C)C[C@H](N(C)C)[C@H]2O)[C@](C)(O)C[C@@H](C)[C@@H]2N[C@@H](COCCOC)O[C@H]([C@H]2C)[C@]1(C)O`, the activation was -0.19%. As for `Cc1ccc(-n2c(SCC(=O)N3c4ccccc4Sc4ccccc43)nnc2-c2ccncc2)cc1`, the figure is -0.33%. Regarding `COCc1c(C(=O)OCc2c(C)noc2C)oc2ccccc12`, the activation was 0.25%.

For `CC1Cc2ccccc2N1C(=O)CSc1nnc(-c2ccc(S(=O)(=O)N3CCCC3)cc2)n1C` (stereo not drawn), the activation was 0.16%.

For `CC(=O)c1c(C)[nH]c(C(=O)OCC(=O)NCCC(C)C)c1C`, the activation is -0.33%.

With `O=C(CSc1nncs1)NC1CCCc2ccccc21` (stereo not drawn), the activation was -0.09%. As for `CCCC(C)C(=O)OCC(=O)Nc1c(Br)cc(C)cc1Br` (stereo not drawn), the activation was -0.19%. Turning to `O=C(Nc1ccccc1Cl)c1ccc2nsnc2c1`, the activation is 0.16%. `OCCC1CN(Cc2cnc(-c3ccccc3)s2)CCN1CCc1ccccc1` (stereo not drawn): the activation is 0.55%. As to `CCc1cc2c(=O)c(-c3ccc(F)cc3)c(C(F)(F)F)oc2cc1OCC(=O)O`, the activation was -0.05%.

Consider `COc1ccc(Cn2c(=O)cc(C)[nH]c2=S)cc1`, for which the activation is 0.13%. Take `CCn1cc(C(=O)Nc2cc(C)ccc2C)c(=O)c2ccc(C)nc21`: the activation was -0.16%. Then `OCCC1CN(Cc2cccc(O)c2)CCN1CCc1ccccc1` (stereo not drawn), with 0.03%; and `O=C(NCCOCc1ccc(Cl)cc1)c1ncn[nH]1`, with -0.36%.

With `Cc1ccc(N(Cc2cc3ccccc3[nH]c2=O)C(=O)c2cccs2)cc1`, the activation is -0.18%. As to `COCCNC(=S)N(Cc1cccnc1)Cc1ccc(OC)c(OC)c1`, the activation is -0.35%.

Consider `O=C(CSc1ccc([N+](=O)[O-])cn1)Nc1ccc(N2CCOCC2)cc1`, for which the activation was -0.24%.

As to `CCCC1CCC(=NNC(=S)NCCc2ccccc2)CC1` (stereo not drawn), the activation is -0.28%.

Turning to `O=C(NNC(=S)Nc1ccc(Br)cc1Cl)c1ccco1`, the activation was -0.21%. Then `CC(C)c1ccc(C2C(C#N)=C(N)Oc3c2oc(CO)cc3=O)cc1` (stereo not drawn), with -0.2%; and `CCOC(=O)NC(=O)CSc1nnc(SCCC(=O)O)s1`, with -0.37%.

For `Cc1cc(C)c2[nH]c(=O)c(CN(Cc3ccccc3)C(=S)NCCCN(C)C)cc2c1`, the activation is -0.22%.

Turning to `CC(C)CN(C(=O)CN1CCN(S(=O)(=O)c2ccccc2)CC1)c1c(N)n(CC(C)C)c(=O)[nH]c1=O`, the activation was 0.23%. With `C/C(CC(=O)N1CCN(C=O)CC1)=N\NC(=O)c1ccc(Br)cc1`, the activation is -0.22%. Regarding `Cc1ccc(CN2CCN(Cc3ccc4ncccc4c3)CC2CCO)cc1` (stereo not drawn), the activation was -0.4%. As for `CCOCCCNC(=O)C(NC(=O)c1ccccc1O)c1ccccc1` (stereo not drawn), the figure is -0.12%. Then `COc1ccc(CC(=O)Nc2cc(S(=O)(=O)N3CCCCC3)ccc2N2CCN(C)CC2)cc1`, with -0.39%; and `COc1ccc(S(=O)(=O)N(C)CC(=O)N2CCCC2)cc1Cl`, with -0.1%; and `CCOC(=O)C/C(C)=N\Nc1ccc([N+](=O)[O-])cc1[N+](=O)[O-]`, with 0.04%. `CCOc1ccc(-c2n[nH]c(C)c2-c2ccccn2)c(O)c1`: the activation is -0.39%. For the compound `Cc1ccc(CN2CCN(Cc3cccc(C)n3)CC2CCO)cc1` (stereo not drawn), the activation was 0.01%. For `Cc1ccc(Cl)c(NC(=O)CN(C)CC(=O)Nc2ccc(F)c(F)c2F)c1Cl`, the activation was -0.39%. As to `Cc1ccc(N(C(=O)c2sc(C)nc2C)C(C(=O)NC(C)(C)C)c2ccncc2)cc1` (stereo not drawn), the activation is -0.38%. On to `O=C(COC(=O)c1cc([N+](=O)[O-])ccc1NCc1ccccc1)NC1CCCCC1`, for which the activation was -0.39%. As to `C/C(=N\NC(=O)CNc1cccc2ccccc12)c1ccc(Br)s1`, the activation is -0.39%. `O=C(COc1ccc(Cl)cc1[N+](=O)[O-])N1CCCCC1`: the activation is 0.04%.

In the case of `COc1ccc(COC(=O)N/N=C(\C)CC(=O)Nc2ccc(Cl)cc2)cc1`, the activation is -0.38%. As for `CC(OC(=O)c1ccccc1OCc1ccc(Cl)cc1)C(N)=O` (stereo not drawn), the activation is -0.14%. `COc1ccc(CNC(=O)C2CCN(S(C)(=O)=O)CC2)cc1`: the activation is -0.22%. As for `COc1ccc(CCNC(=O)CSc2nnc3ccc(-c4ccncc4)nn23)cc1`, the figure is -0.16%. `CSCCC(NC(=O)COc1ccccc1)C(=O)Nc1ccc(C)cc1` (stereo not drawn): the activation is -0.22%. For `O=C(CN1C(=O)NC2(CCCC2)C1=O)NCC1CCCO1` (stereo not drawn), the activation is 0.18%. With `CC(OC(=O)c1ccccc1N1C(=O)C2C3CCC(C3)C2C1=O)C(=O)c1ccccc1` (stereo not drawn), the activation was -0.1%. Consider `CCOc1ccc(C(CC(=O)O)n2cnnn2)cc1OC` (stereo not drawn), for which the activation is -0.16%. As for `CC(=O)Nc1ccc(OCC(=O)NCc2ccc(C)cc2)cc1`, the figure is -0.17%.

As to `Cc1ccc(N2C(=O)C(NC(=O)c3c(F)cccc3F)(C(F)(F)F)C3=C2CC(C)(C)CC3=O)cc1` (stereo not drawn), the activation was -0.33%.

As for `COc1ccc(C2CC(c3cccs3)=NN2C(=O)CSc2nnc(N)s2)cc1OC` (stereo not drawn), the activation is -0.12%. With `CCOC(=O)c1cnc2c(c(C)nn2CC)c1Cl`, the activation is -0.38%.
